In PubChem BioAssay (Tox21) one finds Potency and outcome data, which are given here for 32 compounds.

SMILES strings stand for the structures. Values joined by “and” are separate entries in the source; they are usually repeats but may differ in a detail not shown here. Identical values can stand only once. Inconclusive results are not listed. Entries that show only a call come without a potency. Some structures have more than one record in an assay (separate samples or runs), and their calls can disagree. Active and inactive are the calls of the source. Unless noted, calls come from the whole dose curve.

The nature of the first experiment: qHTS assay to identify small molecule antagonists of the sonic hedgehog signaling (Shh) pathway - cell viability counter screen (AID 1259367; active = well fitted cell-killing curve with a large enough effect in the repeat runs; note: nearly all actives have a fitted effect of over 55% in size; note: potency is the fitted concentration of half-maximal effect). The following applies: NIH/3T3 Gli1-Luc viability, CellTiter-Fluor, 24 h; series mostly up to 92.4 µM. In a few lines: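 Using CellTiter-Fluor, viability of Gli1-Luc reporter 3T3 cells is read by fluorescence in the wells used for the Shh luciferase assay. Treatment lasts 23 hr with conditioned medium, then reagent 1 hr at 37C.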
(Quantitative high-throughput screening tests each substance at several concentrations.)
In the case of `O=C(O)CCl`, the Potency result was “inactive”.
For `C=CCOC(Cn1ccnc1)c1ccc(Cl)cc1Cl` (stereo not given), the Potency result was “inactive”.
`CC(=O)O`: the Potency result was “inactive”.
For the compound `CCC[N+]1(C)CCCC1`, the Potency result is “inactive”.
Take `CCCCCC[n+]1ccccc1`: the Potency entry was “inactive”.
In the case of `CCCC[N+]1(C)CCCCC1`, the Potency entry was “inactive”.
In the case of `COCC(=O)N(c1c(C)cccc1C)C(C)C(=O)OC` (stereo not given), the Potency result was “inactive”.
In the case of `Nc1ccccc1`, the Potency result was “inactive”.
With `O=S(=O)(O)O`, the Potency result was “inactive”.
For `C1CCC(NC2CCCCC2)CC1`, the Potency result is “inactive”.
For the compound `CCCn1cc[n+](C)c1`, the Potency result was “inactive”.
Regarding `O=C(O)C(Cl)(Cl)Cl`, the Potency result was “inactive”.
As to `COP(=O)(OC)C(O)C(Cl)(Cl)Cl` (stereo not given), the Potency entry is “inactive”.
With `CN(C)[C@@H]1C(=O)C(C(N)=O)=C(O)[C@@]2(O)C(=O)C3=C(O)c4c(O)cccc4[C@@](C)(O)[C@H]3[C@H](O)[C@@H]12`, the Potency result was “inactive”.
Turning to `O=C(O)C(Cl)Cl`, the Potency entry was “inactive”.
Consider `CCOP(=S)(OCC)Oc1ccc2c(C)c(Cl)c(=O)oc2c1`, for which the Potency result was “inactive”.
On to `CC[n+]1ccccc1`, for which the Potency result is “inactive”.
In the case of `COP(=O)(OC)OC=C(Cl)Cl`, the Potency result is “inactive”.
Same read-out and setting: for `CCCCn1cc[n+](C)c1C` the value was “inactive”; for `CC(=O)[O][Hg][c]1ccccc1`, 1.08 µM (active) and 2.17 µM (active) and 1.33 µM (active); for `CCCCCCCCCCn1cc[n+](C)c1`, “inactive”.
The same measure, in the same setting: for `O=C(O)COc1ccc(Cl)cc1Cl` the value was “inactive”.
Same read-out and setting: for `CC[N+](CC)(CC)CC` the value was “inactive”; for `CCCCn1cc[n+](C)c1`, “inactive”.
In the case of `C[C@]12CCC(=O)C=C1CC[C@@H]1[C@@H]2CC[C@]2(C)C(=O)CC[C@@H]12`, the Potency was 60.1 µM (active) and inactive.
As for `Cc1cc(Cl)ccc1OCC(=O)O`, the Potency result is “inactive”.
On the same count and under the same terms, for `O=c1[nH]c(=O)n(Cl)c(=O)n1Cl` the value was “inactive”.
`CCn1cc[n+](C)c1C`: the Potency result is “inactive”.
In the case of `O=P1(N(CCCl)CCCl)NCCCO1` (stereo not given), the Potency result was “inactive”.
`OCCOc1ccccc1`: the Potency entry is “inactive”.
Turning to `CCNc1nc(Cl)nc(NCC)n1`, the Potency entry was “inactive”.
For the compound `CC(Cl)(Cl)C(=O)O`, the Potency result is “inactive”.

Another experiment is described as follows: qHTS assay to identify small molecule agonists of the sonic hedgehog signaling (Shh) pathway (AID 1259368).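 Note: NIH/3T3-derived 3T3Gli1-Luc cells carrying a stable Gli1-driven firefly luciferase reporter; nearly all actives have a fitted effect of over 15% in size.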 Particulars: NIH/3T3 Gli1-Luc reporter, luciferase, 24 h, stronger effect = higher value; series mostly up to 92.4 µM. In a few lines:
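Mouse fibroblast (NIH/3T3) reporter cells with stably integrated Gli1-Luc were treated 24 hr with compound; firefly luciferase luminescence served as the read-out.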
For `O=C(O)CCl`, the outcome was inactive.
Turning to `C=CCOC(Cn1ccnc1)c1ccc(Cl)cc1Cl` (stereo not given), the compound was called inactive.
With `CC(=O)O`, the result was inactive.
For the compound `CCC[N+]1(C)CCCC1`, the outcome was inactive.
In the case of `CCCCCC[n+]1ccccc1`, the outcome was inactive.
Same read-out and setting: for `CCCC[N+]1(C)CCCCC1` the value was “inactive”; for `COCC(=O)N(c1c(C)cccc1C)C(C)C(=O)OC` (stereo not given), “inactive”; for `Nc1ccccc1`, “inactive”.
As to `O=S(=O)(O)O`, the compound was classed as inactive.
The same measure, in the same setting: to `C1CCC(NC2CCCCC2)CC1` belongs “inactive”.
Regarding `CCCn1cc[n+](C)c1`, the call was inactive.
With `O=C(O)C(Cl)(Cl)Cl`, the outcome was inactive.
Consider `COP(=O)(OC)C(O)C(Cl)(Cl)Cl` (stereo not given), for which the result was inactive.
Same read-out and setting: to `CN(C)[C@@H]1C(=O)C(C(N)=O)=C(O)[C@@]2(O)C(=O)C3=C(O)c4c(O)cccc4[C@@](C)(O)[C@H]3[C@H](O)[C@@H]12` belongs “inactive”.
In the case of `O=C(O)C(Cl)Cl`, the result was inactive.
As for `CCOP(=S)(OCC)Oc1ccc2c(C)c(Cl)c(=O)oc2c1`, the call was inactive.
As to `CC[n+]1ccccc1`, the compound was called inactive.
For `COP(=O)(OC)OC=C(Cl)Cl`, the call was inactive.
The same measure, in the same setting: for `CCCCn1cc[n+](C)c1C` the value was “inactive”; for `CC(=O)[O][Hg][c]1ccccc1`, “inactive”.
In the case of `CCCCCCCCCCn1cc[n+](C)c1`, the compound was classed as inactive.
Take `O=C(O)COc1ccc(Cl)cc1Cl`: the compound was called inactive.
Consider `CC[N+](CC)(CC)CC`, for which the result was inactive.
`CCCCn1cc[n+](C)c1`: the call was inactive.
The same measure, in the same setting: to `C[C@]12CCC(=O)C=C1CC[C@@H]1[C@@H]2CC[C@]2(C)C(=O)CC[C@@H]12` belongs “inactive”; to `Cc1cc(Cl)ccc1OCC(=O)O`, “inactive”.
Same read-out and setting: to `O=c1[nH]c(=O)n(Cl)c(=O)n1Cl` belongs “inactive”; to `CCn1cc[n+](C)c1C`, “inactive”; to `O=P1(N(CCCl)CCCl)NCCCO1` (stereo not given), “inactive”.
For `OCCOc1ccccc1`, the compound was called inactive.
Take `CCNc1nc(Cl)nc(NCC)n1`: the result was inactive.
On the same count and under the same terms, to `CC(Cl)(Cl)C(=O)O` belongs “inactive”.

The next experiment is described as follows: qHTS assay to identify small molecule antagonists of the sonic hedgehog signaling (Shh) pathway (AID 1259369). Note: nearly all actives have a fitted effect of over 45% in size. Note: potency is the fitted concentration of half-maximal effect. Particulars: NIH/3T3 Gli1-Luc reporter, Shh antagonist, luminescence 24 h; series mostly up to 92.4 µM. The method, boiled down:
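Conditioned medium drives Shh signalling in 3T3Gli1-Luc cells; compounds in DMSO co-applied, 24hr at 37 C, then luciferase luminescence.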
`O=C(O)CCl`: the Potency result was “inactive”.
Consider `C=CCOC(Cn1ccnc1)c1ccc(Cl)cc1Cl` (stereo not given), for which the Potency is 13.7 µM (active) and 9.69 µM (active).
As for `CC(=O)O`, the Potency entry is “inactive”.
Take `CCC[N+]1(C)CCCC1`: the Potency result is “inactive”.
Same read-out and setting: to `CCCCCC[n+]1ccccc1` belongs 13.8 µM (active) and 17.3 µM (active) and inactive; to `CCCC[N+]1(C)CCCCC1`, “inactive”.
`COCC(=O)N(c1c(C)cccc1C)C(C)C(=O)OC` (stereo not given): the Potency result was “inactive”.
As for `Nc1ccccc1`, the Potency result is “inactive”.
As to `O=S(=O)(O)O`, the Potency entry is “inactive”.
Take `C1CCC(NC2CCCCC2)CC1`: the Potency entry is “inactive”.
Same read-out and setting: to `CCCn1cc[n+](C)c1` belongs “inactive”; to `O=C(O)C(Cl)(Cl)Cl`, “inactive”; to `COP(=O)(OC)C(O)C(Cl)(Cl)Cl` (stereo not given), “inactive”.
Same read-out and setting: to `CN(C)[C@@H]1C(=O)C(C(N)=O)=C(O)[C@@]2(O)C(=O)C3=C(O)c4c(O)cccc4[C@@](C)(O)[C@H]3[C@H](O)[C@@H]12` belongs “inactive”.
As for `O=C(O)C(Cl)Cl`, the Potency entry is “inactive”.
As to `CCOP(=S)(OCC)Oc1ccc2c(C)c(Cl)c(=O)oc2c1`, the Potency was 13.8 µM (active).
As to `CC[n+]1ccccc1`, the Potency result was “inactive and 429 nM (active)”.
As for `COP(=O)(OC)OC=C(Cl)Cl`, the Potency entry was “inactive”.
Regarding `CCCCn1cc[n+](C)c1C`, the Potency result is “inactive”.
Still for that read-out and setting: for `CC(=O)[O][Hg][c]1ccccc1` the value was 121 nM (active) and 61.1 nM (active) and 8.4 nM (active); for `O=C(O)COc1ccc(Cl)cc1Cl`, “inactive”.
Still for that read-out and setting: to `CC[N+](CC)(CC)CC` belongs “inactive”.
`CCCCn1cc[n+](C)c1`: the Potency result is “inactive”.
As for `C[C@]12CCC(=O)C=C1CC[C@@H]1[C@@H]2CC[C@]2(C)C(=O)CC[C@@H]12`, the Potency is 15.1 µM (active) and 13.7 µM (active) and inactive.
For `Cc1cc(Cl)ccc1OCC(=O)O`, the Potency result was “inactive”.
For `O=c1[nH]c(=O)n(Cl)c(=O)n1Cl`, the Potency result is “inactive”.
`CCn1cc[n+](C)c1C`: the Potency result is “inactive”.
As for `O=P1(N(CCCl)CCCl)NCCCO1` (stereo not given), the Potency entry is “inactive”.
For the compound `OCCOc1ccccc1`, the Potency entry was “inactive”.
Consider `CCNc1nc(Cl)nc(NCC)n1`, for which the Potency is 2.16 µM (active) and inactive.
On the same count and under the same terms, to `CC(Cl)(Cl)C(=O)O` belongs “inactive”.
